Results reported in PubChem BioAssay AID651602 (The Scripps Research Institute Molecular Screening Center, 2012).
Among all 360,000 compounds or so, about 950 (0.26%) were called active. The sample holds actives, similar compounds and a random draw of the others, so the mix is not that of the screen. Unmarked numbers belong to inactive results. Cut-off read from the data, not from the text of the source: active = inhibition above about 11%; inactive = the rest.

Experiment: growth loss of phage-infected E. coli, primary screen, RecBCD inhibitor project, absorbance, with phage, HTS (AID 651602)
Conditions: at 11.9 µM, stronger effect = higher value

Point of comparison: `COC(=O)C1=C(C)N(Cc2ccccc2C(F)(F)F)C(=NCc2ccc(OC)cc2)NC1c1cccc(C(F)(F)F)c1` (stereo not drawn), inhibition 5.38%. Against it:
- O=C(O)Cn1cnc2c(NCc3ccccc3)ncnc21 — lower, -1.71%
- CC[C@H](NC(=O)[C@H](Cc1ccccc1)NC(=O)[C@H]1O[C@@H](n2cnc3c(=O)[nH]c(N)nc32)[C@H](O)[C@@H]1O)c1ccccc1 — lower, 3.64%
- COc1ccccc1C(=O)N1O[C@]23C=C[C@]14C[C@@H](O)CC[C@]4(C)C2CC[C@]1(C)[C@@H]([C@H](C)/C=C/[C@H](C)C(C)C)CC[C@H]13 (stereo partly drawn) — lower, 3.99%
- COc1cccc(CNC(=O)[C@H]2CCCN2C(=O)[C@H]2CCCN2C(=O)C2CCCCC2)c1 — lower, 2.87%
- O=S1(=O)c2c(cccc2N2CCCCC2)O[C@H](COCc2ccccc2)CN1C1CC1 — lower, 1.52%
- CCOC(=O)C1=C(C(=O)OCC)C2N(Cc3ccc(C#N)cc3)c3ccccc3[C@@]23C[C@@H](C(=O)OC)N(S(=O)(=O)c2ccc(F)cc2)C3=N1 (stereo partly drawn) — lower, 2.71%
- CC(=O)N1C[C@@H](CO)[C@@H](N(C)C(=O)C(C)(C)C)C[C@H]1c1ccccc1Br — lower, 2.5%
- O=S(=O)(c1cccs1)N1CCCc2nc(-c3ccc(Br)cc3)ccc21 — lower, 3.49%
- CCOc1ccc(C(CC(=O)O)n2cnnn2)cc1OC (stereo not drawn) — lower, 3.64%
- CCOc1ccc(C(CCc2ccccc2)NC(=O)c2ccc(OC)c(OC)c2)cc1OCC (stereo not drawn) — lower, -0.08%
- CCc1c(-c2ccccc2OC)ncn1CCc1ccccc1OC — lower, 0.54%
- CCOC(=O)C1CSCCS(=O)(=O)N1Cc1ccc(Cl)cc1 (stereo not drawn) — lower, 0.55%
- COC(=O)C1=C(C)NC(=S)NC1c1ccc(OC)cc1 (stereo not drawn) — lower, 3.49%
- COC(=O)c1c(-c2ccc(OC)cc2)c2c(c3c4ccccc4n(S(=O)(=O)c4ccc(C)cc4)c13)C(=O)N(C)C2 — lower, 1.94%
- Cc1cc(Br)cn2c(Cc3ccccc3C(F)(F)F)c(-c3ccc(C#N)cc3)nc12 — lower, 4.55%
- O=C(NNS(=O)(=O)Cc1ccccc1)c1ccc([N+](=O)[O-])cc1 — lower, 4.99%
- O=C(Nc1cc(-c2ccccc2)nn1-c1ccccc1F)c1ccc([N+](=O)[O-])cc1 — lower, 3.65%
- COC(=O)C1=C(C)N(Cc2ccccc2C(F)(F)F)C(=NCc2ccc(C(F)(F)F)cc2)NC1c1ccc(F)cc1 (stereo not drawn) — higher, 7.76%
- COC(=O)N1Cc2ccnnc2CC1c1ccccc1Br (stereo not drawn) — lower, 3.01%
- O=C(/C=C/c1ccc(F)cc1)NC(=S)NNC(=O)c1cccnc1 — lower, -5.76%
- O=C(Nc1ccc(F)cc1)C1CCN(C(=O)c2ccc([N+](=O)[O-])cc2)CC1 — lower, 1.84%
- CCCN1C(=O)c2[nH]nc(-c3ccccc3)c2C1c1ccccc1 (stereo not drawn) — lower, 1.78%
- COC(=O)[C@]12C[C@H](CC(=O)NCc3ccc(OC)c(OC)c3)C(=O)N(Cc3ccccc3)C1=C[C@H](C(C)C)O[C@@H]2C1CC1 — lower, 0.85%
- O=C1[C@@H](c2ccccc2)[C@@H](c2ccccc2)N1c1ccccc1 — lower, 1.64%
- COc1ccc(-c2ccc3c(n2)CCCN3S(=O)(=O)c2ccc(C)cc2)cc1 — lower, 4.42%
- CC(NC(=S)Nc1ccccc1)C1COc2ccccc2O1 (stereo not drawn) — lower, 4.25%
- O=C(COc1ccc(F)cc1Br)NCC1COc2ccccc2O1 (stereo not drawn) — lower, 1.96%
- O=C(N[C@H](Cc1ccccc1)C(=O)N1CCCN(Cc2cccs2)CC1)[C@H]1O[C@@H](n2ccc(=O)[nH]c2=O)[C@H](O)[C@@H]1O — lower, 3.33%
- CCOC(=O)Cn1c2c(n(-c3ccc(F)cc3)c1=O)C=C(c1ccccc1)[C@@H](C)C(C(=O)N(C)C1CCCCC1)=C2 — lower, 3.33%
- CN(C)C(=O)N1CCN(C(=O)[C@@H](Cc2ccccc2)NC(=O)[C@H]2O[C@@H](n3ccc(N)nc3=O)[C@H](O)[C@@H]2O)CC1 — lower, 1.56%
- COc1ccc(CNS(=O)(=O)c2cc(Br)ccc2Br)cc1 — lower, 0.71%
- COc1ccccc1NC(=S)N1CCN(c2ccc(F)cc2)CC1 — lower, 2.7%
- CC1CN(C(=S)Nc2ccccc2F)CC(C)O1 (stereo not drawn) — lower, 2.38%
- CCOC(=O)CNC(=O)N(C)[C@H]1C[C@H]2c3[nH]c4c(-c5ccc6c(c5)OCO6)cccc4c3CCN2C(=O)[C@H]1[C@H](C)O — lower, 1.25%
- COc1cccc(CC(=O)N2CCN(C(=O)C(=O)c3cccc(C(F)(F)F)c3)CC2)c1 — lower, 0.39%
- COC(=O)[C@]12C[C@H](CC(=O)NCCC(C)C)C(=O)N(CCc3ccc(OC)c(OC)c3)C1=C[C@H](C(C)(C)C)O[C@@H]2C — lower, 4.73%
- CCOc1ccc(N(CC(=O)Nc2ccccc2F)S(=O)(=O)c2c(C)[nH]c(=O)[nH]c2=O)cc1 — lower, 3.53%
- COc1ccc(N(CC(=O)NC2CCCCC2)S(=O)(=O)c2c(C)[nH]c(=O)[nH]c2=O)cc1 — lower, -1.14%
- Nc1[nH]c(C(=O)c2ccccc2)c(-c2ccc(Cl)cc2Cl)c1C(=O)c1ccccc1 — lower, 3.17%
- Cc1cc(NCCc2c[nH]c3ccccc23)ccc1Oc1cccnc1 — lower, 1.27%

In the case of `O=c1ccc2c(-c3ccccc3S(=O)(=O)O)c3ccc(O)c(O)c3oc-2c1O`, the inhibition was 12.7% (active).
In the case of `CCCCC(=O)NC(c1ccc(OC)c(OC)c1)c1ccc2cccnc2c1O` (stereo not drawn), the inhibition was 21.1% (active).
In the case of `O=C(NC(Nc1nc2ccc([N+](=O)[O-])cc2s1)(C(F)(F)F)C(F)(F)F)c1ccccc1`, the inhibition was 12.8% (active).
In the case of `O=C(/C=C/c1ccc([N+](=O)[O-])o1)NNC(=O)c1ccc(F)cc1`, the inhibition was 29.6% (active).
In the case of `S=C(NCC1COc2ccccc2O1)Nc1ccc(Br)cc1` (stereo not drawn), the inhibition was 11.1% (active).
With `COc1c(N2CCN(C(=S)Nc3ccccc3F)C(C)C2)c(F)cc2c(=O)c(C(=O)O)cn(C3CC3)c12` (stereo not drawn) the inhibition was 99.2% (active).
In the case of `CCOc1ccc(N(CC(=O)NC2CCCCCC2)S(=O)(=O)c2c(C)[nH]c(=O)[nH]c2=O)cc1`, the inhibition was 80.4% (active).
